Drawing on PMC7862700, “An all-to-all approach to the identification of sequence-specific readers for epigenetic DNA modifications on cytosine”, this text covers binding signal for eight sequences.

What all share (assay): DAPPL (digital affinity profiling via proximity ligation, sequencing); 10 mM Tris-HCl pH 7.5, 50 mM NaCl, 1 mM DTT, 4% glycerol, room temperature, 30 min; GST-TFs on glutathione beads, 16-mer random dsDNA library, 0.1% formaldehyde crosslink after washing; high values mean tight binding
What all share (conditions): protein: recombinant; tags: N-terminal GST; dsDNA, one strand shown

The target of experiment [1] is T1, FLI1 (Homo sapiens, UniProt Q01543 1-452).
T1 sequence: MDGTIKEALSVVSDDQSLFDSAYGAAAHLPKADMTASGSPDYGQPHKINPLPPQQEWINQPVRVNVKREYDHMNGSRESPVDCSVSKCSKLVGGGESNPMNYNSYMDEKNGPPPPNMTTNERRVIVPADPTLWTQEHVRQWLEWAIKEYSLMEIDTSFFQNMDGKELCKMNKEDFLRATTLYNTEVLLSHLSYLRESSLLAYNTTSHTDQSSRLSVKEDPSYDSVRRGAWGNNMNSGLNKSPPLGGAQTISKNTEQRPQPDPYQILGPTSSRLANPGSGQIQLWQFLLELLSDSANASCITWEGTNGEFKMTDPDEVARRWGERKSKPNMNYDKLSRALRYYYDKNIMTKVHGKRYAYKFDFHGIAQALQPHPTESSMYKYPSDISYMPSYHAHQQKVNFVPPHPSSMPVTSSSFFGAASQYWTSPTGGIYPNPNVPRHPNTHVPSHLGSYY
In outline:
(§1)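 Pools of DNA-barcoded human transcription factors, expressed in yeast as GST fusions on glutathione beads and combined with a tag-only sample, were incubated with 200 nmole of a 16-mer random double-stranded DNA library. Incubation took 30 min at room temperature in Tris/NaCl/DTT/glycerol buffer and was followed by washing, 0.1% formaldehyde crosslinking, proximity ligation (BsaI/T4 ligase, 1 h, 37 °C), PCR amplification and sequencing on an Illumina NextSeq500. Binding signal is the ratio of a hexamer's read frequency for a factor to its frequency for the tag-only sample.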

For experiment [2], the target named is T2, ELK1 (Homo sapiens, UniProt P19419 1-428).
T2 sequence: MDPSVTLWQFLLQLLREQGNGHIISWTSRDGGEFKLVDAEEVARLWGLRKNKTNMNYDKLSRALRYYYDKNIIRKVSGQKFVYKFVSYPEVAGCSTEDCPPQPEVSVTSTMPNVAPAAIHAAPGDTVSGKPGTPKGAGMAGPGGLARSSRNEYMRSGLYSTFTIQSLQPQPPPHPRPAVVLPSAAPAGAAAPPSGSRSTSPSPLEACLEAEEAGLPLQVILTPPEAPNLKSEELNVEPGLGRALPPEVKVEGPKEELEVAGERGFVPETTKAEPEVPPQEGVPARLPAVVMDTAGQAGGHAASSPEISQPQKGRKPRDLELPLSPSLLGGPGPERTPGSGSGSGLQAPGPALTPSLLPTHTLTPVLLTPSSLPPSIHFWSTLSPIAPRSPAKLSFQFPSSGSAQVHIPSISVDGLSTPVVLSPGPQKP
The method, boiled down:
as §1

In experiment [3] the target is T3, GABPA (Homo sapiens, UniProt Q06546 1-454).
T3 sequence: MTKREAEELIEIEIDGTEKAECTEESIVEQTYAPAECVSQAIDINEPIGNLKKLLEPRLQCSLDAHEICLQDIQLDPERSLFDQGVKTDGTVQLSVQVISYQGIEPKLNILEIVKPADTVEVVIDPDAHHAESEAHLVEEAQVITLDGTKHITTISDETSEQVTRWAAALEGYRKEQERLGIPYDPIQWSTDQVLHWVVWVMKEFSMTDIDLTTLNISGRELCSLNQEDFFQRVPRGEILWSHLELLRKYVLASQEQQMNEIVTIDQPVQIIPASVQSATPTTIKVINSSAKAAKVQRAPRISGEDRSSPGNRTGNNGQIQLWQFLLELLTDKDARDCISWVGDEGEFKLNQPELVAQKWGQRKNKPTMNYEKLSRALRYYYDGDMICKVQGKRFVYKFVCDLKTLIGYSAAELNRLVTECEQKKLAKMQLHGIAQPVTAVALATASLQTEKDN
In outline: as §1

For experiment [4], the target named is T4, ERG (Homo sapiens, UniProt P11308 1-479).
T4 sequence: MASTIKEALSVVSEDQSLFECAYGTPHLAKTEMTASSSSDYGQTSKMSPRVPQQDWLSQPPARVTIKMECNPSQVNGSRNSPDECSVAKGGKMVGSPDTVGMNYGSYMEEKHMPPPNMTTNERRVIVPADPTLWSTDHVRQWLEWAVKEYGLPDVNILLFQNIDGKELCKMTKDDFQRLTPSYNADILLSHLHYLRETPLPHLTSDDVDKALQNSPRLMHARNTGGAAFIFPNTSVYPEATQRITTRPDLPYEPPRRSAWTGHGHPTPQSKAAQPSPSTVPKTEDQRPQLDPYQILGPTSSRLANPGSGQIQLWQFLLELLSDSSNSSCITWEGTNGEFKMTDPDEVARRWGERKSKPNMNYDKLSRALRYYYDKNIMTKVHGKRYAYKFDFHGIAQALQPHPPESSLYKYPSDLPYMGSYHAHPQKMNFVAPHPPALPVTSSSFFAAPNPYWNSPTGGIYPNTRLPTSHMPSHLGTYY
In outline: as §1

Experiment [5] concerns the target ELF1 (Homo sapiens, UniProt P32519 1-619). The method, boiled down: as §1
The target in experiment [6] is T5, EHF (Homo sapiens, UniProt Q9NZC4 1-300).
T5 sequence: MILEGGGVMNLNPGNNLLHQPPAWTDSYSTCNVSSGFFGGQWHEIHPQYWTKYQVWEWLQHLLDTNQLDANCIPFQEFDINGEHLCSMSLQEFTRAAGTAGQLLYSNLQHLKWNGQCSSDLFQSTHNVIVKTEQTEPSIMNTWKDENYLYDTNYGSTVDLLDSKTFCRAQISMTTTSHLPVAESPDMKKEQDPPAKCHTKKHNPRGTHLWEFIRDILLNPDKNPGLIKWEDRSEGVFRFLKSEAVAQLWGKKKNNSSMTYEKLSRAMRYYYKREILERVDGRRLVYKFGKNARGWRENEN
In outline: as §1

The target of experiment [7] is SPI1 (Homo sapiens, UniProt P17947 1-270). In outline:
as §1

Experiment [8] deals with SPIB (Homo sapiens, UniProt Q01892 1-262). In outline:
as §1

Experiment [9] deals with T6, ELK3 (Homo sapiens, UniProt P41970 1-407).
T6 sequence: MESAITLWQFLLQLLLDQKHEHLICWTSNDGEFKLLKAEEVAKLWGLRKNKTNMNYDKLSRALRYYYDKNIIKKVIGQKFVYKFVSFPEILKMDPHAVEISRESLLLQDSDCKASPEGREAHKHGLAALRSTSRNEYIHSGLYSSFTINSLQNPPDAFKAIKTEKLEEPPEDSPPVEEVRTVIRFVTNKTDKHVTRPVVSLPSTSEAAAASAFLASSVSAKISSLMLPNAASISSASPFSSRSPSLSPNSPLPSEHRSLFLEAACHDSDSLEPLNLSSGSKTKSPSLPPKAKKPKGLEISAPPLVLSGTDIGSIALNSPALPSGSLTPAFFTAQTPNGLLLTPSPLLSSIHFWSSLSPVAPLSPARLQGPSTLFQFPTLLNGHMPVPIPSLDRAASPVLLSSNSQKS
The method, boiled down:
as §1

Chain of ELF1 (P32519 whole entry): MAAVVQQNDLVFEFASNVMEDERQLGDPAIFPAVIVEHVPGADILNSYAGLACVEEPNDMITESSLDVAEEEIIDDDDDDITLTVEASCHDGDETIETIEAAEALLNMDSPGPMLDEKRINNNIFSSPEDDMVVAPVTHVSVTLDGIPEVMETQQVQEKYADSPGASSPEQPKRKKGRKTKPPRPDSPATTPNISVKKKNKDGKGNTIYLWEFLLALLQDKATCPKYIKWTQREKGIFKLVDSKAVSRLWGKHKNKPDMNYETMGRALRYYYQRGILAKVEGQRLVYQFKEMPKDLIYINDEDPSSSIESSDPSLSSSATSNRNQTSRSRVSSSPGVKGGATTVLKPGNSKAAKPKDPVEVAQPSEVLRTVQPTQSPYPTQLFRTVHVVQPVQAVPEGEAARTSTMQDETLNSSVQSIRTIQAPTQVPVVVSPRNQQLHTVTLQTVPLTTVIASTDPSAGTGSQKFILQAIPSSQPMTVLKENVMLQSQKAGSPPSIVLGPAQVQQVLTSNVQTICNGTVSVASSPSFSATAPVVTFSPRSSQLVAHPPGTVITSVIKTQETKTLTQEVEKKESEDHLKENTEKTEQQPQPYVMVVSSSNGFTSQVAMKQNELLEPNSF
Chain of SPIB (Q01892 whole entry): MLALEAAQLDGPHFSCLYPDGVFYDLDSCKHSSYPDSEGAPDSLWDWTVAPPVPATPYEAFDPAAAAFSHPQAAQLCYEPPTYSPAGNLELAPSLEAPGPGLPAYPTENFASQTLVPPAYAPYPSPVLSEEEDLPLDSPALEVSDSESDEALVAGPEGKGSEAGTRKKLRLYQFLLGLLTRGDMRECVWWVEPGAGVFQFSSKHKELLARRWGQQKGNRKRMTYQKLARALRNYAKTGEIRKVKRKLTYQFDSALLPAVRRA

CGGCTT: the binding signal was 1.17 fold enrichment (6-mer frequency, TF over GST control) in [1]; 1.2 fold enrichment (6-mer frequency, TF over GST control) in experiment [2]; 1.12 fold enrichment (6-mer frequency, TF over GST control) in experiment [3]; 1.19 fold enrichment (6-mer frequency, TF over GST control) in experiment [4]; 1.13 fold enrichment (6-mer frequency, TF over GST control) in experiment [5]; 1.13 fold enrichment (6-mer frequency, TF over GST control) in experiment [6]. The binding signal was 1.17 fold enrichment (6-mer frequency, TF over GST control) in experiment [7]; 1.18 fold enrichment (6-mer frequency, TF over GST control) in experiment [8]; 1.12 fold enrichment (6-mer frequency, TF over GST control) in experiment [9].
On to CCGCCA, for which the binding signal is 1.38 fold enrichment (6-mer frequency, TF over GST control) in experiment [1]; 1.31 fold enrichment (6-mer frequency, TF over GST control) in experiment [2]; 1.29 fold enrichment (6-mer frequency, TF over GST control) in [3]; 1.3 fold enrichment (6-mer frequency, TF over GST control) in experiment [4]; 1.32 fold enrichment (6-mer frequency, TF over GST control) in [5]; 1.37 fold enrichment (6-mer frequency, TF over GST control) in experiment [6]. Also, the binding signal in [7] was 1.3 fold enrichment (6-mer frequency, TF over GST control); in experiment [8], 1.09 fold enrichment (6-mer frequency, TF over GST control); in experiment [9] it was 1.34 fold enrichment (6-mer frequency, TF over GST control).
Take TTGCTC: the binding signal was 1.35 fold enrichment (6-mer frequency, TF over GST control) in experiment [1]; 1.4 fold enrichment (6-mer frequency, TF over GST control) in experiment [2]; 1.37 fold enrichment (6-mer frequency, TF over GST control) in experiment [3]; 1.26 fold enrichment (6-mer frequency, TF over GST control) in experiment [4]; 1.28 fold enrichment (6-mer frequency, TF over GST control) in experiment [5]; 1.3 fold enrichment (6-mer frequency, TF over GST control) in [6]. Moreover, the binding signal in [7] is 1.3 fold enrichment (6-mer frequency, TF over GST control); in experiment [8], 1.25 fold enrichment (6-mer frequency, TF over GST control); in experiment [9] it was 1.01 fold enrichment (6-mer frequency, TF over GST control).
As to GGGCTC, the binding signal is 1.21 fold enrichment (6-mer frequency, TF over GST control) in experiment [1]; 1.24 fold enrichment (6-mer frequency, TF over GST control) in [2]; 1.32 fold enrichment (6-mer frequency, TF over GST control) in experiment [3]; 1.17 fold enrichment (6-mer frequency, TF over GST control) in experiment [4]; 1.2 fold enrichment (6-mer frequency, TF over GST control) in experiment [5]; 1.03 fold enrichment (6-mer frequency, TF over GST control) in experiment [6]. Also, the binding signal in experiment [7] was 1.11 fold enrichment (6-mer frequency, TF over GST control); in experiment [8] it was 1.26 fold enrichment (6-mer frequency, TF over GST control); in experiment [9], 1.22 fold enrichment (6-mer frequency, TF over GST control).
As to CGTTAT, the binding signal in experiment [1] is 1.14 fold enrichment (6-mer frequency, TF over GST control); in experiment [2], 1.11 fold enrichment (6-mer frequency, TF over GST control); in [3] it was 1.11 fold enrichment (6-mer frequency, TF over GST control); in experiment [4] it was 1.1 fold enrichment (6-mer frequency, TF over GST control); in [5], 1.17 fold enrichment (6-mer frequency, TF over GST control); in experiment [6] it was 1.07 fold enrichment (6-mer frequency, TF over GST control). Further, the binding signal in [7] is 1.11 fold enrichment (6-mer frequency, TF over GST control); in experiment [8], 1.16 fold enrichment (6-mer frequency, TF over GST control); in experiment [9], 1.26 fold enrichment (6-mer frequency, TF over GST control).
In the case of GGCACT, the binding signal was 1.24 fold enrichment (6-mer frequency, TF over GST control) in [1]; 1.21 fold enrichment (6-mer frequency, TF over GST control) in experiment [2]; 1.28 fold enrichment (6-mer frequency, TF over GST control) in experiment [3]; 1.22 fold enrichment (6-mer frequency, TF over GST control) in [4]; 1.22 fold enrichment (6-mer frequency, TF over GST control) in experiment [5]; 1.33 fold enrichment (6-mer frequency, TF over GST control) in [6]. The binding signal in [7] is 1.35 fold enrichment (6-mer frequency, TF over GST control); in [8] it was 1.35 fold enrichment (6-mer frequency, TF over GST control); in [9], 1.27 fold enrichment (6-mer frequency, TF over GST control).
For CCCTGC, the binding signal in experiment [1] is 1.11 fold enrichment (6-mer frequency, TF over GST control); in [2], 1.22 fold enrichment (6-mer frequency, TF over GST control); in [3], 1.12 fold enrichment (6-mer frequency, TF over GST control); in experiment [4] it was 1.21 fold enrichment (6-mer frequency, TF over GST control); in experiment [5], 1.26 fold enrichment (6-mer frequency, TF over GST control); in [6] it was 1.17 fold enrichment (6-mer frequency, TF over GST control). For the same sequence, the binding signal in experiment [7] was 1.2 fold enrichment (6-mer frequency, TF over GST control); in experiment [8], 1.16 fold enrichment (6-mer frequency, TF over GST control); in experiment [9], 1.18 fold enrichment (6-mer frequency, TF over GST control).
As for CGATCC, the binding signal in [1] was 1.26 fold enrichment (6-mer frequency, TF over GST control); in experiment [2], 1.14 fold enrichment (6-mer frequency, TF over GST control); in [3], 1.19 fold enrichment (6-mer frequency, TF over GST control); in [4] it was 1.21 fold enrichment (6-mer frequency, TF over GST control); in [5] it was 1.27 fold enrichment (6-mer frequency, TF over GST control); in [6] it was 1.22 fold enrichment (6-mer frequency, TF over GST control). Further, the binding signal was 1.25 fold enrichment (6-mer frequency, TF over GST control) in [7]; 1.22 fold enrichment (6-mer frequency, TF over GST control) in experiment [8]; 1.38 fold enrichment (6-mer frequency, TF over GST control) in [9].
